Assay results published in the supplement of paper PMC8728848.
Many of the other results were omitted from the sample, so the strongest signals are more common in it than they were.

Experiments:
Assay in all cases: glycan array binding signal (z-score within array); higher = stronger binding
Settings in all cases: glycan notation: IUPAC condensed, linker removed
[1] = target: Fuc(a1-2)Gal(b1-3)GalNAc(b1-4)[Neu5Ac(a2-3)]Gal(b1-4)Glc
Method in brief: (§1)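 Glycan array data were curated from 3228 arrays in the Consortium for Functional Glycomics database and kept only where the protein sequence was available. Glycan names were converted to IUPAC-condensed notation, and columns mapping to the same glycan were averaged. The binding signal is a within-array Z-score, averaged across arrays of the same protein sequence at different concentrations or buffers and across linkers. Negative Z-scores can be read as non-binding.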

[2] = target: Fuc(a1-2)Gal(b1-3)GlcNAc6S
Method in brief: as §1

[3] = target: Fuc(a1-2)Gal(b1-3)[Fuc(a1-4)]GlcNAc(b1-3)[Fuc(a1-3)[Gal(b1-4)]GlcNAc(b1-6)]Gal(b1-4)Glc
Method in brief: as §1

Fuc(a1-2)Gal(b1-4)Glc6S = target: Fuc(a1-2)Gal(b1-4)Glc6S
Method in brief: as §1

Fuc(a1-2)Gal(b1-4)GlcNAc = target: Fuc(a1-2)Gal(b1-4)GlcNAc
Method in brief: as §1

[4] = target: Fuc(a1-2)Gal(b1-4)GlcNAc(b1-2)Man(a1-3)[Fuc(a1-2)Gal(b1-4)GlcNAc(b1-2)Man(a1-6)]Man(b1-4)GlcNAc(b1-4)[Fuc(a1-6)]GlcNAc
Method in brief: as §1

[5] = target: Fuc(a1-2)Gal(b1-4)GlcNAc(b1-3)Gal(b1-4)GlcNAc
Method in brief: as §1

[6] = target: Fuc(a1-2)Gal(b1-4)[Fuc(a1-3)]GlcNAc(b1-3)GalNAc
Method in brief: as §1

[7] = target: Fuc(a1-2)[Gal(a1-3)]Gal(b1-4)[Fuc(a1-3)]Glc
Method in brief: as §1

[8] = target: Fuc(a1-2)[GalNAc(a1-3)]Gal(b1-4)Glc
Method in brief: as §1

[9] = target: Fuc(a1-2)[GalNAc(a1-3)]Gal(b1-4)GlcNAc(b1-2)Man(a1-3)[Fuc(a1-2)[GalNAc(a1-3)]Gal(b1-4)GlcNAc(b1-2)Man(a1-6)]Man(b1-4)GlcNAc(b1-4)[Fuc(a1-6)]GlcNAc
Method in brief: as §1

[10] = target: Fuc(a1-2)[GalNAc(a1-3)]Gal(b1-4)GlcNAc(b1-6)GalNAc
Method in brief: as §1

[11] = target: Fuc(a1-2)[GalNAc(a1-3)]Gal(b1-4)[Fuc(a1-3)]GlcNAc
Method in brief: as §1

[12] = target: Fuc(a1-2)[GalNAc(a1-3)]Gal(b1-4)[Fuc(a1-3)]GlcNAc(b1-3)GalNAc
Method in brief: as §1

[13] = target: Fuc(a1-3)[Gal(b1-4)]GlcNAc(b1-2)Man(a1-3)[Fuc(a1-3)[Gal(b1-4)]GlcNAc(b1-2)Man(a1-6)]Man(b1-4)GlcNAc(b1-4)[Fuc(a1-6)]GlcNAc
Method in brief: as §1

[14] = target: Fuc(a1-3)[Gal(b1-4)]GlcNAc(b1-3)Gal(b1-4)[Fuc(a1-3)]GlcNAc(b1-3)Gal(b1-4)[Fuc(a1-3)]GlcNAc
Method in brief: as §1

[15] = target: Fuc(a1-3)[Gal(b1-4)]GlcNAc6S
Method in brief: as §1

[16] = target: Gal(a1-3)Gal(b1-4)[Fuc(a1-3)]GlcNAc(b1-2)Man(a1-3)[Gal(a1-3)Gal(b1-4)[Fuc(a1-3)]GlcNAc(b1-2)Man(a1-6)]Man(b1-4)GlcNAc(b1-4)GlcNAc
Method in brief: as §1

[17] = target: Gal(a1-4)Gal(b1-4)GlcNAc(b1-2)Man(a1-3)[Gal(a1-4)Gal(b1-4)GlcNAc(b1-2)Man(a1-6)]Man(b1-4)GlcNAc(b1-4)GlcNAc
Method in brief: as §1

[18] = target: Gal(b1-3)GlcNAc(b1-2)[Gal(b1-3)GlcNAc(b1-6)]Man(a1-6)[Gal(b1-3)GlcNAc(b1-2)Man(a1-3)]Man(b1-4)GlcNAc(b1-4)GlcNAc
Method in brief: as §1

[19] = target: Gal(b1-3)GlcNAc(b1-3)Gal(b1-4)[Fuc(a1-3)]GlcNAc
Method in brief: as §1

[20] = target: Gal(b1-3)GlcNAc(b1-6)Gal(b1-4)GlcNAc
Method in brief: as §1

[21] = target: Gal(b1-4)GlcNAc(b1-2)Man(a1-3)[Gal(b1-4)GlcNAc(b1-2)Man(a1-6)][GlcNAc(b1-4)]Man(b1-4)GlcNAc(b1-4)[Fuc(a1-6)]GlcNAc
Method in brief: as §1

[22] = target: Gal(b1-4)GlcNAc(b1-3)Gal(b1-4)GlcNAc(b1-2)[Gal(b1-4)GlcNAc(b1-3)Gal(b1-4)GlcNAc(b1-6)]Man(a1-6)[Gal(b1-4)GlcNAc(b1-3)Gal(b1-4)GlcNAc(b1-2)Man(a1-3)]Man(b1-4)GlcNAc(b1-4)GlcNAc
Method in brief: as §1

B1: GS7807H-bfa-490-18-490 (Bacteroides fragilis) (protein)
chain: GNLEEMNIDPDNATQTHPKLLLTQICMNAFKRGTDGMYATKKVIQADGESADQYYKWTRGSFGYYDNLRNVQKMGEEAERVNAPVYTALTKFFRAYYFYELTLRFGDIPYSQALKGEKEEIYTPEYDAQEDVFAGILQELREADEILANDASVIDGDIIYNGNSTQWRKLINSFRLKVLMTLSNHTTVGNINIASEFKNIATNSPLMNSLADNGQLVYLDQQGNRYPQFNAQWSGYYMDDTFIQRMRERRDPRLFIFSAQTNKGKTEGKPIDDFSSYEGGDPAAPYSDAIIKVSEGTISPINDRFRTDPIVEPTMLMGYAELQQILAEAVVRGWISGNAQTYYEKGIRASFSFYETHAKDYAGYLNENAVAQYLKEPLVDFTQASGTEEQIERIIMQKYLVTFYQGNWDSFYEQLRTGYPDFRRPAGTEIPKRWMYPQGEYDNNGTNVETAITRQFGAGNDKINQATWWQKKS
[1]
  glycan array binding signal (z-score): -0.424
[2]
  glycan array binding signal (z-score): 0.079
[3]
  glycan array binding signal (z-score): -0.223
Fuc(a1-2)Gal(b1-4)Glc6S
  glycan array binding signal (z-score): -0.448
Fuc(a1-2)Gal(b1-4)GlcNAc
  glycan array binding signal (z-score): -0.024
[4]
  glycan array binding signal (z-score): 2.33
[5]
  glycan array binding signal (z-score): -0.786
[6]
  glycan array binding signal (z-score): 0.672
[7]
  glycan array binding signal (z-score): -0.426
[8]
  glycan array binding signal (z-score): -0.704
[9]
  glycan array binding signal (z-score): 0.217
[10]
  glycan array binding signal (z-score): -0.479
[11]
  glycan array binding signal (z-score): 0.449
[12]
  glycan array binding signal (z-score): 0.984
[13]
  glycan array binding signal (z-score): 1.38
[14]
  glycan array binding signal (z-score): 0.166
[15]
  glycan array binding signal (z-score): -0.707
[16]
  glycan array binding signal (z-score): 1.36
[17]
  glycan array binding signal (z-score): 6.27
[18]
  glycan array binding signal (z-score): 2.29
[19]
  glycan array binding signal (z-score): 0.374
[20]
  glycan array binding signal (z-score): 9.32
[21]
  glycan array binding signal (z-score): -0.8
[22]
  glycan array binding signal (z-score): 11.2
